# Source: PubChem BioAssay (NCATS)
# Inconclusive results are not listed. Active and inactive are the calls of the source. Unless noted, calls follow the shape of the dose curve; as a rule, active = well fitted curve in the direction sought with a large enough effect; inconclusive = small, poorly fitted or top-dose-only effect, or another doubt; inactive = no such curve, though single readings can be large; an effect the other way counts as inactive or inconclusive.
# How the values were obtained:
# [1] = target: Lysosomal acid glucosylceramidase (Homo sapiens) (UniProt P04062); assay: Glucocerebrosidase-p2 (AID 348; in the data active = potency below about 10 µM; also: potency is read from the fitted curve at half-maximal effect); conditions: purified GBA, blue fluorogenic substrate, 40 min
# Chain of Lysosomal acid glucosylceramidase (Homo sapiens) (P04062 whole entry, looked up): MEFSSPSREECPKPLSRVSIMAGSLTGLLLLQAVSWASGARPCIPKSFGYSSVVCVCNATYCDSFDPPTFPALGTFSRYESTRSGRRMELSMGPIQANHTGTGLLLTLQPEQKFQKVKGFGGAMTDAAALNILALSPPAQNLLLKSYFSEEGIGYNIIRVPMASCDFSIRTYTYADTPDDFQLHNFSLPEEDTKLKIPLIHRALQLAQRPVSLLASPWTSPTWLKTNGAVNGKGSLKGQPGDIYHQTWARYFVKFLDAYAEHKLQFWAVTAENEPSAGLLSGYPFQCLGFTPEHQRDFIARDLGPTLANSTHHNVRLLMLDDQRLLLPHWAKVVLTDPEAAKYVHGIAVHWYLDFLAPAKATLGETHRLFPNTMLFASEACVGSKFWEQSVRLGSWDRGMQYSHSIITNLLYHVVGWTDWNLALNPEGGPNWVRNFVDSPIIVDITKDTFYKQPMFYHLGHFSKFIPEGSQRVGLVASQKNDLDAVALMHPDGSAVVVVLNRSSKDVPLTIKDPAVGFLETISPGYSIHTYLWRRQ
# Method in brief: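 Normal human glucocerebrosidase (0.2 nM) with blue fluorogenic substrate (80 uM final) in citrate/phosphate pH 5.9 with 10mM sodium taurocholate, 0.01% tween-20; 40 min RT, NaOH/glycine stop; fluorescence Ex 365/Em 440; AC50 from a titration from 0.6 nM upwards.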
# [2] = NFAT Signaling Pathway (AID 444; active = well fitted curve in either direction with a large enough effect, not every such curve was filed as active;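 also: carbachol stimulus at about its EC50 of 1 µM final; % is scaled to controls: 0 for no effect and ±100 for the full control effect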); conditions: Jurkat NFAT-bla M1, carbachol, beta-lactamase ratio, 5 h; at 7.69 µM (top of the series) unless noted
# Method in brief: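 Jurkat cells carrying an NFAT-driven β-lactamase reporter and co-transfected muscarinic M1 receptor were treated with compound plus carbachol (1 uM final, an EC50 level) for 5 h at 37 °C. CCF4 loading followed for 1 h at RT; 460/530 nm ratio gave %activity.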
# [3] = Stat Signaling Pathway (AID 446; active = well fitted curve in either direction with a large enough effect, not every such curve was filed as active;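 also: ME-180 cervical cancer cells given 40 pM IL-6 alongside compound; SIE-controlled beta-lactamase reporter measured as 460/530 nm FRET emission ratio; % is scaled to controls: 0 for no effect and ±100 for the full control effect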); conditions: ME-180 SIE beta-lactamase reporter, IL-6 stimulated, 5 h; at 7.69 µM (top of the series) unless noted
# Method in brief: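 Emission at 460 and 530 nm (excitation 405 nm) reports SIE-controlled beta-lactamase in ME-180 cells. Cells received compound with 40 pM IL-6 for 5 hrs at 37 C; data scaled between 300 pM IL-6 and 125 nM JAK-inhibitor controls.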
# [4] = target: Glucocorticoid receptor (Homo sapiens) (UniProt P04150); assay: GR-GFP Redistribution (AID 450;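 active = compounds whose dose series gives a full or clear partial fitted curve of increased nuclear translocation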; also: potency is read from the fitted curve at half-maximal effect); conditions: U2OS GR-GFP nuclear translocation, laser cytometry, 2 h
# Chain of Glucocorticoid receptor (Homo sapiens) (P04150 whole entry, looked up, the tested form may be a part): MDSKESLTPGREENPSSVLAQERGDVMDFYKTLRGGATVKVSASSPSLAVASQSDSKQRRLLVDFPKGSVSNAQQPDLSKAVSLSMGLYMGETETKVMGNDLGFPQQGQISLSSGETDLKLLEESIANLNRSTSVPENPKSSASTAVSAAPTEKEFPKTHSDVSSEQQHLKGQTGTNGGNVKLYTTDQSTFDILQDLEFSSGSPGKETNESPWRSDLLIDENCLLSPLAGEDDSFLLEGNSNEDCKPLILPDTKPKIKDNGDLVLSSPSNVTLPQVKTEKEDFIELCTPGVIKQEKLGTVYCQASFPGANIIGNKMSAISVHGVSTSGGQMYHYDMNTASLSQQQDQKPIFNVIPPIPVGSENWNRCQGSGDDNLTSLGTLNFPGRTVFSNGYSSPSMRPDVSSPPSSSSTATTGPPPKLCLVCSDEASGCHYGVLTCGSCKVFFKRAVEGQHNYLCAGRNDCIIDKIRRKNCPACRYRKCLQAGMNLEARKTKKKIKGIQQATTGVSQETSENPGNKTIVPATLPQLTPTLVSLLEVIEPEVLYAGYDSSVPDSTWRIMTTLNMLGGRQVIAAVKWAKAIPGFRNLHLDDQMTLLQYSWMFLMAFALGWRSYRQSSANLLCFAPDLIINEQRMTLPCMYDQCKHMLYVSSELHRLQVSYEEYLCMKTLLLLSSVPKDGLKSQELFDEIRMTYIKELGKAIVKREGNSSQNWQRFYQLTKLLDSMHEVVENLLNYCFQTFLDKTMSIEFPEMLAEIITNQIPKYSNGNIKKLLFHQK
# [5] = target: Mitogen-activated protein kinase 10 (Mus musculus) (UniProt Q61831); assay: JNK3 AlphaScreen Assay (AID 530; active = well fitted curve in either direction with a large enough effect, not every such curve was filed as active;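 also: kinase came from lysate of stimulated human HepG2 cells; signal reports phosphorylation of biotinylated GST-cJun 1-79 at Ser73 with 10 µM ATP; % is scaled to controls: 0 for no effect and ±100 for the full control effect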); conditions: JNK3 lysate, c-Jun phosphorylation; series mostly up to 57.1 µM
# Method in brief: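 Phosphorylation of biotinylated GST-cJun(1-79) at Ser73 is measured by AlphaScreen proximity luminescence. Enzyme is JNK3 in HepG2 lysates activated with interleukin-1beta and tumor necrosis factor alpha; ATP is 10 uM final.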
# [6] = target: Cytochrome P450 3A4 (Homo sapiens) (UniProt P08684); assay: qHTS Assay for Inhibitors and Substrates of Cytochrome P450 3A4 (AID 884); conditions: recombinant CYP3A4, Luciferin-PPXE luminescence; series mostly up to 57.1 µM; also: potency is read from the fitted curve at half-maximal effect; nearly all actives have a fitted effect of over 50% in size
# Chain of Cytochrome P450 3A4 (Homo sapiens) (P08684 whole entry, looked up): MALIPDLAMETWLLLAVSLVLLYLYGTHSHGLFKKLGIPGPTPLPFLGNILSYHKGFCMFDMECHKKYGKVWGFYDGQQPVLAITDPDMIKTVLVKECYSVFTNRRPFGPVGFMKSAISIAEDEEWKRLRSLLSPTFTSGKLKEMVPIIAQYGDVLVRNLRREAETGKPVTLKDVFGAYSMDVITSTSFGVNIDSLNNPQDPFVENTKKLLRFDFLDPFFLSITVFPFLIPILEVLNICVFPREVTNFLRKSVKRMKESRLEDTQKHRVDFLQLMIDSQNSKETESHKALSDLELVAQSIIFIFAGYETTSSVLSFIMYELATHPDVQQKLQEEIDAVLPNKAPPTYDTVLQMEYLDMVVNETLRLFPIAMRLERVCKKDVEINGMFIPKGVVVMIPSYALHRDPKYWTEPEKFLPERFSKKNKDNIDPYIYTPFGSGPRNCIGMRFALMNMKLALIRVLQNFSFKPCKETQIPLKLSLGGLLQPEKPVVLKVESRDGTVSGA
# Method in brief: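 Luminescent readout of luciferin produced by CYP3A4 (20 nM) dealkylation of Luciferin-PPXE, 25 uM (its KM). NADPH-driven reaction ran 60 min at RT after 10 min compound preincubation; data scaled to 57 uM ketoconazole as 100% inhibition.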
# [7] = target: Cytochrome P450 3A4 (Homo sapiens) (UniProt P08684); assay: qHTS Assay for Activators of Cytochrome P450 3A4 (AID 885); conditions: recombinant CYP3A4, Luciferin-PPXE luminescence, 60 min; series mostly up to 57.1 µM; also: nearly all actives have a fitted effect of over 65% in size
# Method in brief: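 Activators are scored by enhanced luminescence from CYP3A4 conversion of luciferin-PPXE (25uM, equal to KM) to luciferin, after 60 min at RT with an NADPH-regenerating system.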
# [8] = qHTS Assay for Lipid Storage Modulators (AID 1519; calls by dose curve); conditions: Drosophila S3 cells, BODIPY lipid droplet/cell ratio, laser cytometry, cells loaded with oleic acid; for activity change, negative = inhibition: at 57.5 µM (top of the series)
# Method in brief: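 Cells seeded at 5,000 per well were treated with compounds over a concentration series and loaded with oleic acid (400 uM, as added). Lipid droplet fluorescence (488 nm excitation, 500-530 nm channel) was read by laser-scanning cytometry and normalized to 20 uM Triacsin C.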
# [9] = target: Dual specificity protein kinase CLK4 (Homo sapiens) (UniProt Q9HAZ1); assay: qHTS Assay for Inhibitors of CDC-like Kinase 4 (Kinase-Glo Assay) (AID 1770); conditions: recombinant Clk4, Kinase-Glo ATP depletion luminescence; series mostly up to 66.7 µM; also: nearly all actives have a fitted effect of over 65% in size; also: potency is read from the fitted curve at half-maximal effect
# Chain of Dual specificity protein kinase CLK4 (Homo sapiens) (Q9HAZ1 whole entry, looked up): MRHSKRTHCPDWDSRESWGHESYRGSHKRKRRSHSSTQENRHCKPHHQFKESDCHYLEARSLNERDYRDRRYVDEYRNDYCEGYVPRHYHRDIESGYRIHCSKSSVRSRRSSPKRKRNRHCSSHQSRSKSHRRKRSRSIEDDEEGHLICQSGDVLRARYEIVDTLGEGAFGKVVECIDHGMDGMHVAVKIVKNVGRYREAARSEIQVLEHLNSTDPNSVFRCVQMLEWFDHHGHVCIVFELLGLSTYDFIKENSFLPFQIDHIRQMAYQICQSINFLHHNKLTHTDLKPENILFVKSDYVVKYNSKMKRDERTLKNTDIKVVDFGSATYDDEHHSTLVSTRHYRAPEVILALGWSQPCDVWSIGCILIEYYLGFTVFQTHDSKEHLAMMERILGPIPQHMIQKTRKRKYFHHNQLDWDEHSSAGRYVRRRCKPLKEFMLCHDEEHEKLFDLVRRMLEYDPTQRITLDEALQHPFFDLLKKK
# Method in brief: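 Recombinant human Clk4 (25 nM) phosphorylated RS repeat peptide (100 uM) with 1 uM ATP in Tris pH 7.5/MgCl2/EGTA/DTT/Triton buffer for 4.5 h at room temperature. Residual ATP was quantified by Kinase-Glo luciferase luminescence.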
# [10] = target: Dual specificity protein kinase CLK4 (Homo sapiens) (UniProt Q9HAZ1); assay: qHTS Assay for Inhibitors of CDC-like Kinase 4 (ADP-Glo Assay) (AID 1771); conditions: recombinant CLK4, ADP-Glo luminescence; series mostly up to 80 µM; also: nearly all actives have a fitted effect of over 70% in size; also: potency is read from the fitted curve at half-maximal effect
# Method in brief: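 ADP production was read by ADP-Glo luminescence after residual ATP depletion, following 1 h room-temperature reaction of 25 nM Clk4, 1 uM ATP and 100 uM RS peptide with MgCl2, EGTA, DTT and Triton X-100.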
# [11] = target: Dual specificity protein kinase CLK4 (Homo sapiens) (UniProt Q9HAZ1); assay: qHTS Assay for Inhibitors of CDC-like Kinase 4 (ADP-FP Assay) (AID 1795); conditions: Transcreener ADP fluorescence polarization; series mostly up to 50 µM; also: nearly all actives have a fitted effect of over 60% in size; also: potency is read from the fitted curve at half-maximal effect
# Method in brief: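 Recombinant human Clk4 (6.25 nM) phosphorylated RS repeat peptide (100 uM) with 1 uM ATP in Tris pH 7.5/MgCl2/EGTA/DTT/Triton buffer for one hour. ADP was quantified by Transcreener competitive fluorescence polarization against an ADP calibration curve.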
# [12] = target: Ubiquitin carboxyl-terminal hydrolase 1 (Homo sapiens) (UniProt O94782); assay: Inhibitors of USP1/UAF1: Pilot qHTS (AID 504865); conditions: purified USP1/UAF1, Ub-rhodamine cleavage fluorescence; series mostly up to 54.9 µM; also: nearly all actives have a fitted effect of over 35% in size; also: potency is read from the fitted curve at half-maximal effect
# Chain of Ubiquitin carboxyl-terminal hydrolase 1 (Homo sapiens) (O94782 whole entry, looked up): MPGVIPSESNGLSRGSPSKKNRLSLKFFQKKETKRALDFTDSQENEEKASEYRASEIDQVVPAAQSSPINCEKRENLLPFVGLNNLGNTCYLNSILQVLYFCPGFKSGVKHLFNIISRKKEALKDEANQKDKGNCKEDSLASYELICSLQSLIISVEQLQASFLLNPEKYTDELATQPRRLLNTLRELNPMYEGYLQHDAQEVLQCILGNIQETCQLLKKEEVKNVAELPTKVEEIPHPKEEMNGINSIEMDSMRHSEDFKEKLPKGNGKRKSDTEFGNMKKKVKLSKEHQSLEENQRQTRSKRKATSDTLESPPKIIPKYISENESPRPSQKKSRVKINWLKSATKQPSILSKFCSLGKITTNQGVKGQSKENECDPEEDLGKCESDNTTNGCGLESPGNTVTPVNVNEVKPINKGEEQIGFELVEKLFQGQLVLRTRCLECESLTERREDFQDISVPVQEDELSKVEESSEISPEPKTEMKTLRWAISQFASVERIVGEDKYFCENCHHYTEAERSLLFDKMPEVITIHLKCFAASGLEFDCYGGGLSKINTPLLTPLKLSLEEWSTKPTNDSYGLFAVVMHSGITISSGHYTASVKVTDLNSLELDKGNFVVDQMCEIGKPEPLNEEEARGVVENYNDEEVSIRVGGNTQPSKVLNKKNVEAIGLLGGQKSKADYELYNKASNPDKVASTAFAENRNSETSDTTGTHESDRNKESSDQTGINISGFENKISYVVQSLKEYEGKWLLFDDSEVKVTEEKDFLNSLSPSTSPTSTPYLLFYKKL
# Method in brief: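 USP1/UAF1 complex (1nM) preincubated with compound 15 min at room temperature, then Ub-Rho substrate (150nM final) added. Fluorescence read kinetically at 480/540 nm, 6 reads every 60 seconds. Buffer: 50mM HEPES pH 7.8, 0.5mM EDTA, 0.1 mg/ml BSA, 1mM TCEP, 0.01% Tween-20.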
# [13] = Primary qHTS for small molecule stabilizers of the endoplasmic reticulum resident proteome: Secreted ER Calcium Modulated Protein (SERCaMP) assay (AID 1508630); conditions: SH-SY5Y GLuc-SERCaMP (Gaussia luciferase released on ER calcium loss) secretion, thapsigargin, luminescence; series mostly up to 38.4 µM; also: % is scaled to controls: 0 for no effect and ±100 for the full control effect
# Method in brief: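 The SH-SY5Y reporter protocol was run at 3 concentrations up to 38.3 uM (primary) or 11 concentrations (follow-up): 16 h compound, 100 nM thapsigargin for 4 h, then extracellular luciferase luminescence.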
# [14] = target: Cytochrome P450 1A2 (Homo sapiens) (UniProt P05177); assay: p450-cyp1a2 (AID 410; calls by dose curve; also: potency is read from the fitted curve at half-maximal effect); conditions: recombinant CYP1A2, luciferin-ME demethylation, luminescence; series mostly up to 57 µM
# Chain of Cytochrome P450 1A2 (Homo sapiens) (P05177 whole entry, looked up): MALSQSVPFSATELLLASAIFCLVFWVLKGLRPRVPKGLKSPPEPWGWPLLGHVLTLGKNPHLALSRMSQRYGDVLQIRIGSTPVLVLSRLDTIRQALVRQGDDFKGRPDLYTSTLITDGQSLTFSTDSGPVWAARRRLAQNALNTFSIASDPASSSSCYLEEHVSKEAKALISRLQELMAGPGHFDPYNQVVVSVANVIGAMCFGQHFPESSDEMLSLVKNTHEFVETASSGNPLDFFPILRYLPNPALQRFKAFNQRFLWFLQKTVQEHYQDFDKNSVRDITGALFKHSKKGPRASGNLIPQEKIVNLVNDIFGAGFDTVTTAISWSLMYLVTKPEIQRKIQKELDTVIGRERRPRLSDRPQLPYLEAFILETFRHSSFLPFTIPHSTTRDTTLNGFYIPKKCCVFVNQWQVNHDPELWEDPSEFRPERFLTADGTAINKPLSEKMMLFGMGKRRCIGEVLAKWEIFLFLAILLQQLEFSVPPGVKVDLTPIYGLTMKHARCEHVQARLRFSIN
# Method in brief: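 Luminescent demethylation readout: Luciferin-ME (100uM, equal to Km) turned over by 20nM CYP1A2 for 60 min at room temperature after NADPH regeneration addition, following 10 min compound preincubation. Normalization used 57 uM furafylline as full inhibition.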
# [15] = target: Glucocorticoid receptor (Homo sapiens) (UniProt P04150); assay: GR-EFC Redistribution (AID 451; calls by dose curve; also: potency is read from the fitted curve at half-maximal effect); conditions: CHO-K1 GR-EFC translocation, beta-gal luminescence, 2 h
# Method in brief: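 CHO-K1 cells stably expressing nuclear-localized β-gal enzyme acceptor and GR fused C-terminally to the enzyme donor fragment; ligand-driven nuclear translocation restores β-gal by complementation. Compounds titrated up to 46 uM final, 2 h at 37 °C; luminescence read.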
# [16] = target: 3',5'-cyclic-AMP phosphodiesterase 4B (Homo sapiens) (UniProt Q07343); assay: qHTS Assay for Inhibitors of PDE-IV (AID 607; active = well fitted activation curve with a large enough effect in the main read-out, with a control signal flat, not every such curve was filed as active; also: % of control where 0% means no effect); conditions: HEK293 ACTOne CNG channel cells, membrane potential fluorescence; series mostly up to 22.9 µM
# Chain of 3',5'-cyclic-AMP phosphodiesterase 4B (Homo sapiens) (Q07343 whole entry, looked up): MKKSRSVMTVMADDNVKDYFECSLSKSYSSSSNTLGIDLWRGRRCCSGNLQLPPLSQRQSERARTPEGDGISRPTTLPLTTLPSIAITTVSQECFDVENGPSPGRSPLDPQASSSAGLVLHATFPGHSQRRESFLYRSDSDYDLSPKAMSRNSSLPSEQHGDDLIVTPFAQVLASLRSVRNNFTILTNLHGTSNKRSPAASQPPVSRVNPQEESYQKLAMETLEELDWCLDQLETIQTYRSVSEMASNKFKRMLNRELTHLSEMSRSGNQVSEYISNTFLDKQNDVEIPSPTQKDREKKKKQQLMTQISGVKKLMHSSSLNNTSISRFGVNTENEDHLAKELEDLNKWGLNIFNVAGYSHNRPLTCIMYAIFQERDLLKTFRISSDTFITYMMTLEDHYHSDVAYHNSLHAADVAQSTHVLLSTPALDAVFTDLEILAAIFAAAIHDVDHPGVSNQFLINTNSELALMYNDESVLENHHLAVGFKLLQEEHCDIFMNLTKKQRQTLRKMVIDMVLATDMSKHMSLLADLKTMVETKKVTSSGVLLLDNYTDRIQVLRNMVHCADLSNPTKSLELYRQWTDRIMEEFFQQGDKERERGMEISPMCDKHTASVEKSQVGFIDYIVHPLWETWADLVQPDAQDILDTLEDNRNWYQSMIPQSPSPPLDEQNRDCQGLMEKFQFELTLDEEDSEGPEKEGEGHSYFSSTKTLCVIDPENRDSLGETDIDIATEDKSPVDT
# Method in brief: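 The readout is membrane depolarisation from a cAMP-sensing CNG channel, detected with a potential dye at ex 535/em 590. Cells were HEK293-derived (endogenous PDE-IV) at 1000 cells/well, titrated up to 22.9 uM final.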
# [17] = qHTS Assay for Identification of Small Molecule Agonists for Hypoxia Response Element Signaling Pathway (AID 914; active = well fitted activation curve with a large enough effect in the signal ratio, with a control signal flat, not every such curve was filed as active; the % refers to the signal ratio; also: potency is read from the fitted curve at half-maximal effect); conditions: ME-180 HRE-bla reporter, beta-lactamase ratio, CoCl2, 17 h; activation: stronger effect = higher value
# Method in brief: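 Reporter activity (beta-lactamase, CCF4 460nm/530nm ratio) in HRE-bla ME-180 cells is recorded after 17 h compound exposure with EC50 CoCl2 at 37 degrees Celsius. AC50 values come from titration data.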
# [18] = AP1 Signaling Pathway (AID 357; active = well fitted curve in either direction with a large enough effect, not every such curve was filed as active); conditions: ME-180 (cervical carcinoma) AP-1-bla reporter, EGF-induced, beta-lactamase ratio, 5 h; at 7.69 µM (top of the series) unless noted
# Method in brief: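 Read-out was the 460nm/530nm emission ratio (excitation 405nm) after CCF4 loading for 2.5 hours at room temperature. Cells carried an AP-1-driven beta-lactamase reporter, were stimulated with EC50 EGF plus compound for 5 hours, and AC50 values came from titrations.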
# [19] = measured here: cell count channel max response
# [20] = measured here: lipid channel max response
SMILES,Potency [1],"activity change, negative = inhibition [2]","activity, negative = inhibition [3]",Potency [4],outcome [5],Potency [6],Potency [7],"activity change, negative = inhibition [8]","max response [8, 19] [%]","max response [8, 20] [%]",Potency [9],Potency [10],Potency [11],Potency [12],Potency [13],Potency [14],Potency [15],Potency [16],Potency [17],"activity change, negative = inhibition [18]"
FC(F)(F)c1ccccc1-c1nc(NCc2cccs2)c2ccccc2n1,> 11.4 µM (inactive),-18.2% (inactive),-11.7% (inactive),> 46 µM (inactive),inactive,3.98 µM (active),inactive,2.3% (inactive),10.4,10.9,inactive,inactive,inactive,7.94 µM (active),inactive,–,–,–,–,–
Cn1c(=O)c(-c2ccc(Cl)cc2)nc2cnc(N3CCOCC3)nc21,> 11.4 µM (inactive),26.9% (inactive),–,> 9.22 µM (inactive),inactive,–,–,6.96% (inactive),10.9,17.6,inactive,inactive,inactive,inactive,inactive,2.51 µM (active),> 46 µM (inactive),inactive,2.51 µM (active),–
COCCNc1ncnc2ccc(-c3cccnc3)cc12,> 11.4 µM (inactive),–,18% (inactive),–,inactive,–,–,5.11% (inactive),-1.43,-8.04,12.6 µM (active),12.6 µM (active),10 µM (active),–,inactive,0.2 µM (active),> 46 µM (inactive),inactive,–,–
COc1ccc(-c2nc3cnc(N4CCOCC4)nc3n(C)c2=O)cc1,> 11.4 µM (inactive),-0.157% (inactive),-2.93% (inactive),> 9.22 µM (inactive),inactive,–,–,1.23% (inactive),7.61,5.75,inactive,inactive,inactive,–,inactive,–,–,inactive,–,-14.2% (inactive)
Cc1nc2cncnc2n(C2CC2)c1=O,> 11.4 µM (inactive),2.34% (inactive),-12.1% (inactive),> 9.22 µM (inactive),inactive,–,inactive,9.2% (inactive),24,34.8,inactive,inactive,inactive,inactive,inactive,15.8 µM (active),> 46 µM (inactive),inactive,–,–
COc1ncc2nc(-c3ccc(F)cc3)c(=O)n(C)c2n1,> 11.4 µM (inactive),–,–,> 9.22 µM (inactive),inactive,–,inactive,7.5% (inactive),17.8,25.2,inactive,inactive,inactive,inactive,inactive,0.501 µM (active),> 46 µM (inactive),inactive,3.16 µM (active),–
COc1ncc2nc(-c3cccs3)c(=O)n(CCc3ccccc3)c2n1,> 11.4 µM (inactive),11.4% (inactive),–,> 9.22 µM (inactive),inactive,–,inactive,2.39% (inactive),-3.52,-2.93,inactive,inactive,inactive,inactive,inactive,1.26 µM (active),> 46 µM (inactive),–,3.16 µM (active),–
COCCn1c(=O)cnc2cnc(Nc3ccccc3)nc21,> 11.4 µM (inactive),–,–,> 9.22 µM (inactive),inactive,–,–,-9% (inactive),-2.6,-12.1,3.55 µM (active),3.16 µM (active),2.82 µM (active),inactive,inactive,1 µM (active),> 46 µM (inactive),inactive,–,–
Cc1cnc(CNc2ccnc(-c3ccccc3CN(C)C)n2)cn1,> 11.4 µM (inactive),-5.1% (inactive),12.3% (inactive),–,inactive,–,–,5.8% (inactive),23.9,27.5,inactive,inactive,inactive,inactive,inactive,–,> 46 µM (inactive),inactive,–,10.8% (inactive)
O=c1c(-c2ccc(Cl)cc2)nc2cnc(N3CCNCC3)nc2n1Cc1cccs1,> 11.4 µM (inactive),–,–,> 9.22 µM (inactive),–,5.01 µM (active),inactive,0.33% (inactive),-11.5,-12.6,inactive,inactive,inactive,–,inactive,12.6 µM (active),> 46 µM (inactive),inactive,–,–
COc1ccc(-n2c(=O)c(-c3ccc(Cl)cc3)nc3cnc(N4CCNCC4)nc32)cc1,> 11.4 µM (inactive),–,–,–,–,–,–,5.55% (inactive),9.83,16.5,inactive,inactive,inactive,inactive,inactive,12.6 µM (active),> 46 µM (inactive),inactive,–,–
